Experimental data taken from PMC4336329 (PLoS ONE, 2015).
The campaign covered roughly 310,000 compounds. About 14,000 (4.5%) showed an effect of 50% or more. The effect is printed as a negative number. For the sample, strong results were picked, then their nearest neighbours and some compounds at random.

What follows are compounds tested against human ether-à-go-go-related gene (hERG) potassium channel (human, UniProt Q12809) (assay: primary screen, population patch clamp on CHO cells stably expressing hERG; higher = less effect of the substance).
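Note: peak tail current of the secondary pulse compared with the same well before compound.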

Chain of human ether-à-go-go-related gene (hERG) potassium channel (Q12809 whole entry, looked up): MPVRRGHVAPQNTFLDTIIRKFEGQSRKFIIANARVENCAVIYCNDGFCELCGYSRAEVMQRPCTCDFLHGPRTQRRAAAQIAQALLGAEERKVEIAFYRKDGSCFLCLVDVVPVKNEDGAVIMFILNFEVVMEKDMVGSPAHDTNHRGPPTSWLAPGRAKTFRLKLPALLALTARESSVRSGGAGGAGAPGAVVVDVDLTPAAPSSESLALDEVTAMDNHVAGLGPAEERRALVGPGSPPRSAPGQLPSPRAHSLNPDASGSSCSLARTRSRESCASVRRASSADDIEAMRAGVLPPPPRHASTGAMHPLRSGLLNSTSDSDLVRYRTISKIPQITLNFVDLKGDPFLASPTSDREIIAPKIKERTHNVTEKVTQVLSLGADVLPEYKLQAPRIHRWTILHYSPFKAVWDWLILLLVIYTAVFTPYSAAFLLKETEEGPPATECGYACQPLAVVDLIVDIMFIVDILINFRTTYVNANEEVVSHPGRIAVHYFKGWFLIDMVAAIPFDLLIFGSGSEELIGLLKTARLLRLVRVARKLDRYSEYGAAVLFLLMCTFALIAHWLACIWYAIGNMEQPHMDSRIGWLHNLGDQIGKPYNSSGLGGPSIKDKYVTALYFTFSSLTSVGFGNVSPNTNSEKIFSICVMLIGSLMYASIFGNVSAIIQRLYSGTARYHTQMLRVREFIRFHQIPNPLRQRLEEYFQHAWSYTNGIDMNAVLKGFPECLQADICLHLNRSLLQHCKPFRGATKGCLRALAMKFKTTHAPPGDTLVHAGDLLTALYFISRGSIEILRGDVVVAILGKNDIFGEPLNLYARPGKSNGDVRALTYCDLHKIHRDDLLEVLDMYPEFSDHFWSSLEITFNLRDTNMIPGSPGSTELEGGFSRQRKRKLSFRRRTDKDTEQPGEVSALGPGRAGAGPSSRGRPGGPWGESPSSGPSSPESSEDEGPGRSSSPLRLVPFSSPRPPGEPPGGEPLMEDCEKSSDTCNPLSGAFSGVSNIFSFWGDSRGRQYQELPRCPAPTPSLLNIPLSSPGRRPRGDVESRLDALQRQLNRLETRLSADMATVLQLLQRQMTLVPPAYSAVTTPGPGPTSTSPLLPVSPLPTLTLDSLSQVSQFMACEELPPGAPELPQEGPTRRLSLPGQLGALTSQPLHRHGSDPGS

Compound | hERG current change (%, negative = inhibition) at 10uM
Cc1ccc(-n2c(SCC(=O)N(C)C3CCS(=O)(=O)C3)nc3ccccc3c2=O)cc1 (centres unmarked) | 11%
Cc1cc(N2CCN(C)CC2)nc2ccc(NC(=O)c3ccc(Br)o3)cc12 | -77.4%
Cc1ccc(Cn2nnnc2CN2CCC(c3nc4ccc(Cl)cc4[nH]3)CC2)cc1 | 5.01%
Cn1c(=O)cc(OCCCC(=O)NCCN2CCN(c3ccccc3F)CC2)c2ccccc21 | -7.18%
CCCC(=O)NC(=S)N1CCN(c2ccc([N+](=O)[O-])cc2)CC1 | -20.7%
Cc1ccc(OCC(=O)N2CCC(N3CCCCCC3)CC2)cc1 | -28.3%
O=C(O)C(=O)O.O=[N+]([O-])c1cccc(CN2CCN(Cc3ccc(Cl)cc3)CC2)c1 | -70.8%
CC(=O)c1ccc(N2CCN(CC(O)COC(c3ccccc3)c3ccccc3)CC2)cc1 (centres unmarked) | -66.5%
CN1C(C(=O)NCc2ccc(OC(F)(F)F)cc2)CC2Cn3c(nc4cc5ccccc5cc43)C21 (centres unmarked) | -69.4%
Cc1ccc(C(=O)Nc2ccc(C)c(S(=O)(=O)Nc3ccccc3Cl)c2)s1 | -6.43%
COc1ccc(CC(=O)NCCS(=O)(=O)N2CCN(c3ccccc3OC)CC2)cc1 | -17.1%
O=C(CSc1nc(=O)n(CCCN2CCOCC2)c2c1CCCC2)Nc1cccc(F)c1 | -56.2%
CC(C)c1nnc(NC(=O)C2CCCN2C(=O)Nc2cccc(Cl)c2)s1 (centres unmarked) | -18%
O=C(c1ccc(-c2cccc(C(F)(F)F)c2)o1)N1CCOCC1 | -21.8%
COc1ccc(-c2csc(NC(=O)c3cc(=O)c4ccccc4o3)n2)cc1OC | 4.58%
O=C(COc1ccc(S(=O)(=O)NC2CCCCC2)cc1)NC1CCCC1 | -8.19%
COc1cccc(N2C(=O)C3CCCN3C2c2ccc(Cl)cc2)c1 (centres unmarked) | -1.05%
O=C(Nc1ccc(Oc2ccccc2)nc1)C1CCN(Cc2cccc(F)c2)CC1 | -49.8%
CC1CCCN(CC(O)COCc2ccccc2)C1.Cl (centres unmarked) | -1.07%
CCOC(=O)Nc1ccc2c(c1)N(C(=O)CN(C)C)c1ccccc1CC2.Cl | -7.94%
Cl.OCCCCNCc1ccc(OCc2ccccc2Cl)cc1 | -15.9%
CN(c1ccc(C(=O)NCc2ccncc2)cc1)S(=O)(=O)c1ccc(Cl)cc1 | -52.1%
Cc1ccc(-c2nn(CC(=O)NN3CCOCC3)c(=O)c3ccccc23)cc1 | -1.66%
